# According to PubChem BioAssay AID1851 (National Center for Advancing Translational Sciences (NCATS), 2009):
# Screen size: about 16,000 compounds; about 5,700 (36%) were called active. Roughly 24% stayed inconclusive and do not appear here. This is one part of the list. Unmarked numbers belong to inactive results. The call rests on the fitted dose curve; in most records, active means well fitted curve in the direction sought with a large enough effect; inconclusive means small, poorly fitted or top-dose-only effect, or effect the other way; inactive means no such curve, though single readings can be large or run the other way.
# Biological target: Cytochrome P450 1A2 (Homo sapiens) (UniProt P05177)
# Test: Cytochrome panel assay with activity outcomes
# Conditions: recombinant CYP, pro-luciferin dealkylation, luminescence, p450-cyp1a2; series mostly up to 57.1 µM
# On the % scale 0 is the no-effect control and ±100 the full control effect.
# Sequence of Cytochrome P450 1A2 (Homo sapiens) (P05177 whole entry, looked up): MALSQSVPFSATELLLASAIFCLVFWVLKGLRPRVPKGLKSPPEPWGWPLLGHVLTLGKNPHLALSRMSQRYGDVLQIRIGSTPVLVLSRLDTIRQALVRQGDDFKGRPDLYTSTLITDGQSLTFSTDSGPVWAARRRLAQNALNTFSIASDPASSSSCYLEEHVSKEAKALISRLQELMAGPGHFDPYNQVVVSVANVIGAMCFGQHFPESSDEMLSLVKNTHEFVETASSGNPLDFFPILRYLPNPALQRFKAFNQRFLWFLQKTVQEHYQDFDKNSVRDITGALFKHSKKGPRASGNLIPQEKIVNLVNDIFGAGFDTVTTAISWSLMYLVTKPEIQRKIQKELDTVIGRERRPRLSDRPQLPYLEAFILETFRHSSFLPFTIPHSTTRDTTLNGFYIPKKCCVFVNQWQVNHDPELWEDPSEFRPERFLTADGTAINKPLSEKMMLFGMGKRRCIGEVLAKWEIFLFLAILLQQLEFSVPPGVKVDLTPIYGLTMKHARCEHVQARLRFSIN
SMILES,AC50,"activity, negative = inhibition"
Nc1nc2ncc(CNc3ccc(C(=O)N[C@@H](CCC(=O)O)C(=O)O)cc3)nc2c(=O)[nH]1,,-5.34% [at 25.6 µM]
COc1ccccc1-c1nc(Nc2ccncc2)c2ccccc2n1,0.316 µM (active),
C[N+](C)(CCCCCC[N+](C)(C)CCCN1C(=O)c2cccc3cccc(c23)C1=O)CCCN1C(=O)c2cccc3cccc(c23)C1=O,inactive,
COc1ccc(CNc2ncnc3ccc(-c4c(C)noc4C)cc23)c(OC)c1,15.8 µM (active),
O=c1onc2n1-c1cc(Br)ccc1OC2,0.794 µM (active),
CC[C@](N)(C(=O)O)C(C)C,,-14.6% [at 11.4 µM]
C[C@@H](Cc1ccccc1)Nc1ncnc2c1ncn2[C@@H]1O[C@@H](CO)[C@H](O)[C@@H]1O,inactive,
Cc1cccc(C)c1OC[C@@H](N)C(C)C,12.6 µM (active),
CC[C@H](C)C(=O)O[C@@H]1C[C@H](C)C=C2C=C[C@H](C)[C@@H](CC[C@H]3C[C@@H](O)CC(=O)O3)[C@H]21,inactive,
COc1ccc(NC(=O)COC(=O)c2c3c(nc4ccccc24)CCCC3)cc1,7.08 µM (active),
CCCC[C@H]1C[C@@H]1[C@@H]1N(P(=O)(c2ccccc2)c2ccccc2)C[C@@](O)(c2ccccc2)CC12CC2,inactive,
Cc1noc(C)c1-c1nc(Nc2ccc(F)cc2)c2ccccc2n1,0.251 µM (active),
CC(C)C(=O)c1c(C(C)C)nn2ccccc12,0.631 µM (active),
NCCCCCCCCCCN,inactive,
N#CC(c1ccccn1)(c1ncc(C(F)(F)F)cc1Cl)N1CCOCC1 (configuration not stated),inactive,
CC(=O)O[C@H]1C2=CO[C@H](C)[C@H]3[C@H]4C5=C([C@H](O)[C@H]6O[C@@H]6C5=O)[C@H](O[C@H]4C)[C@@]23C(=O)[C@H]2O[C@@H]21,,-0.486% [at 11.4 µM]
Cn1c(=O)[nH]c(=O)c2c1nc(CN1CCOCC1)n2Cc1ccccc1,inactive,
CCc1ccccc1NC(=O)c1ccc(-n2c(C)ccc2C)cc1,14.1 µM (active),
O=C(Cc1ncc(C(F)(F)F)cc1Cl)Nc1cccc(Br)c1,17.8 µM (active),
CCOC(=O)c1sc2nc3c(cc2c1N)COC(C)(CC)C3 (configuration not stated),25.1 µM (active),
CCn1c(SCC(=O)c2ccc3ccccc3c2)nnc1-c1cccs1,3.55 µM (active),
CCOc1cc(/C=N/O)cc(Cl)c1OC,1.41 µM (active),
CN1CCN(CCCBr)CC1,,-20.9% [at 11.4 µM]

SMILES,AC50,"activity, negative = inhibition"
CCc1nnc(NC(=O)C2CCN(C(=O)NC3CCCCC3)CC2)s1,inactive,
CCc1c(C)nc(N)n2c(SCC(=O)Nc3ccccc3)nnc12,inactive,
COCCn1c(=O)c(-c2cccc(Cl)c2)nc2cncnc21,0.631 µM (active),
COCC(C)NCc1cccc(C)c1 (configuration not stated),inactive,
CCCCN(C)CCCNC(=O)CCn1nc(-c2ccccc2)ccc1=O,inactive,
Cn1c(-c2ccc3c(c2)OCO3)cc(=O)c2ccccc21,5.01 µM (active),
CCCC(=O)N1c2ccccc2C(N(C(C)=O)c2ccccc2)CC1C (configuration not stated),inactive,
COC(=O)[C@@]1(Cc2ccc(F)cc2)[C@H]2c3cc(C(=O)N4CCCC4)n(CCCNc4ncc(C(F)(F)F)cc4Cl)c3C[C@H]2CN1C(=O)c1ccccc1,inactive,
CN(C)Cc1ccccc1-c1cc(NCc2ccccc2)ncn1,inactive,
CC(C)OCCCNC(=O)C1CC(=O)N(C2CCCCCCC2)C1 (configuration not stated),inactive,
COc1ncc2nc(-c3ccc(F)cc3)c(=O)n(C)c2n1,0.501 µM (active),
CSC(N)=NCCC[C@@H](N)C(=O)O,inactive,
c1ccc(-c2nc3ccccn3c2NCc2ccc3c(c2)OCO3)cc1,1.78 µM (active),
Cc1ccc(S(=O)(=O)N[C@@H](CCc2ccccc2)CC(=O)C(C)(C)C)cc1,,2.3% [at 11.4 µM]
CC(=O)NCCNc1nc(-c2ccccc2C)nc2ccccc12,6.31 µM (active),
CC(=O)Nc1c(C)nn(-c2ccc(C)c(C)c2)c1C,14.1 µM (active),
O=S(=O)(O)[C@@H](c1ccccc1)[C@@H](O)c1ccccc1,,-13.9% [at 2.29 µM]
Cc1ccc(CNC(=O)C2CC(c3ccccc3[N+](=O)[O-])=NO2)o1 (configuration not stated),6.31 µM (active),
c1nc(NC2CC2)c2cc(-c3ccoc3)ccc2n1,0.794 µM (active),
O=C(O)[C@@H](O)[C@@H](O)[C@@H](O[C@H]1O[C@@H](CO)[C@@H](O)[C@@H](O)[C@@H]1O)[C@@H](O)CO,inactive,
Cc1ccc(-c2ccc(=O)n(CC(=O)NCCN(C)C)n2)cc1,inactive,
c1csc(CNc2nc(-c3ccoc3)nc3ccccc23)c1,0.316 µM (active),
CCNC(=S)NNC(=O)c1cc(C)on1,inactive,

SMILES,AC50,"activity, negative = inhibition"
Cc1cc2c(nc1C)CCCN2CC(O)CN1CCCc2nc(C)c(C)cc21,,-4.54% [at 11.4 µM]
COc1ccc(/C=N/OCc2nc3c4c(ncn3n2)Oc2ccc3ccccc3c2C4c2ccccc2)cc1 (configuration not stated),inactive,
CCNc1ncc2nc(-c3cccs3)c(=O)n(CCc3ccccc3)c2n1,10 µM (active),
CCOC(=O)n1c(=O)n(Cc2ccccc2Cl)c2ccccc21,4.47 µM (active),
COCCn1c(=O)c(-c2ccc(F)cc2)nc2cnc(N(C)C)nc21,2 µM (active),
O=S(=O)(N/N=C\c1cn(-c2ccccc2)nc1-c1ccccc1)c1ccccc1,3.55 µM (active),
O=C(NC1CCCc2ccccc21)C1CCN(S(=O)(=O)N2CCCCCC2)CC1 (configuration not stated),inactive,
NS(=O)(=O)c1cc(C(=O)O)cc(N2CCCC2)c1Oc1ccccc1,inactive,
CC(=O)OC[C@@H]1O[C@H](C/C=N\O[C@@H](C)c2cn([C@H]3COC[C@H]3O)nn2)C=C[C@@H]1OC(C)=O,,-4.99% [at 11.4 µM]
CC(=O)SCC[N+](C)(C)C,inactive,
CN(C)c1ccc(-c2nccc(Nc3ccc(F)cc3)n2)cc1,0.501 µM (active),
O=C(CSc1ccc(Cl)cc1)Nc1cccc(NC(=O)c2ccco2)c1,2 µM (active),
Cc1ccccc1OCCNc1ccc(C(F)(F)F)cc1[N+](=O)[O-],0.891 µM (active),
CC(C)(C)c1ccc(OCC(=O)NNC(=O)CCc2ccccc2)cc1,inactive,
COc1ccc(-c2csc3c2[N+]2=CCC=C2C3=O)cc1,0.501 µM (active),
CC(C)OC(=O)C(CC(=O)O)N1CCOCC1 (configuration not stated),inactive,
CCn1c(-c2ccccc2Cl)nn(CC(=O)Nc2cc(Cl)ccc2Cl)c1=S,15.8 µM (active),
COCCn1c(=O)c(-c2ccc(OC)cc2)nc2cnc(OC)nc21,3.16 µM (active),
C/C(CCC(=O)OC[C@@H]1O[C@H](C#Cc2ccccc2)C=C[C@@H]1Oc1ccc(C)cc1)=N/OC[C@@H](O)[C@H]1O[C@H]2OC(C)(C)O[C@H]2[C@@H]1O,,2.38% [at 11.4 µM]
COc1ccccc1Nc1nc(-c2sc(NC(=O)c3ccc([N+](=O)[O-])cc3)nc2C)cs1,inactive,
O=C1CCCC=C1[C@@H](O)COCc1ccccc1,,-6.11% [at 11.4 µM]
CN(C)C(=O)c1ccc(-c2cncnc2-n2ccnc2)cc1,20 µM (active),
CC(C)NC(=O)N1CCC2(CC1)CCN(C(=O)c1cc(C(F)(F)F)cc(C(F)(F)F)c1)CC2,inactive,

SMILES,AC50,"activity, negative = inhibition"
COc1ccc(C(=O)N2CCC3(CCN(Cc4ccccc4OC)CC3)CC2)cc1,inactive,
O=C(N/N=C/c1ccc(F)cc1)c1ccc(Br)cc1,0.794 µM (active),
N#Cc1cccc(-c2cc(NCc3ccccc3)ncn2)c1,1 µM (active),
COC(=O)N1CCC2(CCCN(c3ccc(-c4ccccc4)cc3)C2)CC1,20 µM (active),
Cc1ncc(N=Nc2ccccc2Cl)c(-c2ccccc2)n1,0.631 µM (active),
COc1ccc(C(C(=O)NCc2ccccc2)N(Cc2cccs2)C(=O)c2cnccn2)cc1 (configuration not stated),inactive,
Cc1ccc(S(=O)(=O)NC(=O)OC23COCN2COC3)cc1,,7.51% [at 11.4 µM]
N#C/C(=C/c1cccc(C(F)(F)F)c1)c1nc(CCN2C(=O)c3ccccc3C2=O)cs1,12.6 µM (active),
Cc1cc(C)c(S(=O)(=O)N2CCN(c3ccc([N+](=O)[O-])c(NCc4ccco4)c3)CC2)c(C)c1,inactive,
Cc1noc(C)c1-c1cc(Nc2ccc(F)cc2)ncn1,0.501 µM (active),
O=c1c(-c2cccc(F)c2)nc2cncnc2n1C1CC1,1.58 µM (active),
Cc1ccccc1-c1cc(N(C)C)ncn1,2 µM (active),
Cc1ccc(N2CC(C(=O)Nc3cc(C)on3)CC2=O)cc1 (configuration not stated),inactive,
COc1cc(C2C(C#N)=C(N)N(Nc3ccccc3)C3=C2C(=O)CC(C)(C)C3)ccc1OCc1ccccc1 (configuration not stated),inactive,
O=C(c1ccc2ncsc2c1)N1CCN(c2ccc(O)cc2)CC1,inactive,
C[N+](C)(C)CCOC(=O)CCC(=O)OCC[N+](C)(C)C,inactive,
Cc1cccc(NC(=S)c2nc3ccccc3s2)c1,1.12 µM (active),
O=C(O)[C@H](Cc1c[nH]c2ccccc12)N1C(=O)c2ccccc2C1=O,,-8.32% [at 2.29 µM]
CCc1nc(N[C@H](C(=O)O)C(C)CC)c2oc3ccccc3c2n1 (some centres not stated),inactive,
N#CCCn1c(=O)c(-c2cccs2)nc2cnc(Nc3ccccc3)nc21,5.01 µM (active),
CC1=NN(c2ccccc2)C(=O)[C@@H]1N=Nc1ccc(S(N)(=O)=O)cc1,1.26 µM (active),
C=C1C(=O)O[C@@H]2[C@@H]1CC/C(C)=C\CC[C@@]1(C)O[C@H]21,inactive,
Cc1ccc(C(=O)N/N=C\c2cccn2C)cn1,12.6 µM (active),
